Screens as filed in PubChem BioAssay.
HT1080 IDH1KD tx = HT-1080 IDH1 knockdown cell toxicity (counter line); HT-1080 IDH1 knockdown viability, ATP luminescence, 48 h; Potency, µM (doses to about 46.1 µM), for inactives: at the top dose activity, negative = toxicity, usual class: cytotoxic; actives 2% (n = 360,000);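 note: potency is the fitted concentration of half-maximal effect; 0% = DMSO wells and -100% = cell-free medium wells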
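Viability of IDH1-knockdown HT-1080 fibrosarcoma cells was assessed by CellTiter-Glo after 48 h at 37 °C with titrated compound; concentration-effect curves were classified by fit quality and response size.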
TGFb SMAD3 inh = blocks TGF-b signaling. HepG2 CAGA-GFP TGF-b/SMAD3 reporter, GFP fluorescence, 18 h; TGF-beta stimulated, 500 pg/mL final. Potency, µM (highest dose often 46.1 µM), without a hit: top-dose activity, negative = inhibition, hits mostly inhibitors. actives 1.2% (n = 410,000); note: potency is the fitted concentration of half-maximal effect; % is set by controls: 0 for no effect and ±100 for the full control effect; nearly all actives have a fitted effect of over 65% in size
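HEPG2 CAGA-GFP, 1000 cells/well; 2 h settle, 37 C; cpd via pin tool; TGF-b 500 pg/mL final; 18 h, 37 C; GFP imaging ex488/em500-530; %Activity normalised to -TGF-b and +DMSO controls; CRC fit, curve class.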
HepG2 viability = kills HepG2 cells in TGF-b inhibitor counter-screen; HepG2 CAGA-GFP viability, ATP luminescence, 18 h; Potency, µM (series often up to 46.1 µM), without a hit: top-dose activity change, negative = cytotoxicity, actives largely listed as cytotoxic; actives 0.76% (n = 410,000); note: potency is the fitted concentration of half-maximal effect
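HepG2 CAGA-GFP cells (1000/well, DMEM with 1% FBS) received compound, then TGF-beta at 500 pg/mL final, and were incubated 18 hours at 37 degrees C. Viability was read by CellTiter-Glo luminescence. Media-only wells were set as complete cell-killing and DMSO as no toxicity.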
IL1B secr inh = inhibitors of inflammasome signaling (IL-1 beta secretion); THP-1 LPS/ATP IL-1B secretion, AlphaLISA, 16 h; stronger effect = lower value; activity change, % at 57.5 µM; actives 4.7% (n = 360,000); AID 743279; in the data active = activity change below about -50%; inconclusive = mostly about -30% to -49%; note: % is set by controls: 0 for no effect and ±100 for the full control effect
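Secreted IL-1B measured by AlphaLISA bead assay after 16 h compound exposure of THP-1 cells; compounds (final up to 57.5 uM) added 1 h before LPS (250 ng/mL) and ATP (1.25 mM) stimulation; lower signal means less secretion.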
Giardia killer = Giardia lamblia killing; Giardia lamblia trophozoite viability; activity change, % at 7.66 µM, hits read low; actives 0.15% (n = 340,000); in the data active = activity change below about -80%; inconclusive = between about -30% and that limit;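 note: parasites exposed to compound for two days anaerobically before the ATP read; % is set by controls: 0 for no effect and ±100 for the full control effect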
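Each well holds 100 Giardia trophozoites and compound. After two days (48 hrs) at 37 deg C in anaerobic conditions, ATP is quantified by luminescence.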
HT1080-NT tox = kills 2HG-producing HT-1080-NT fibrosarcoma cells. Potency, µM (titrated, usually from 46.1 µM), without a hit: at the highest dose activity, negative = less viability, hits mostly cytotoxic. HT-1080-NT fibrosarcoma viability, CellTiter-Glo ATP luminescence, 48 h. actives 1.6% (n = 360,000);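 note: NT is the 2HG producing partner of a matched IDH1 knockdown line; potency is the fitted concentration of half-maximal effect; 0% = DMSO-treated cells and -100% = media-only wells without cells; nearly all actives have a fitted effect of over 55% in size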
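Compounds were tested in concentration-response format on HT-1080-NT cells for 48 hours at 37 degrees C. Cell viability came from CellTiter-Glo luminescence; curves were classified by r2, response magnitude and activity.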
Starred values were filed as active, the others as inactive; i = inactive; ? = inconclusive; nt = not tested or not shown. A selection: hits, their analogues and other compounds. The true share with any hit is near 6.5%. Unless noted, calls come from the whole dose curve; as a rule, active = well fitted curve in the direction sought with a large enough effect; inconclusive = small, poorly fitted or top-dose-only effect, or another doubt; inactive = no such curve, though single readings can be large; an effect the other way counts as inactive or inconclusive.

SMILES	HT1080 IDH1KD tx	TGFb SMAD3 inh	HepG2 viability	IL1B secr inh	Giardia killer	HT1080-NT tox
CN(C)c1ccc(/C=C/c2nccc3ccccc23)cc1	nt	72%	-52%	nt	nt	nt
O=C(Cc1ccccc1F)Nc1cc(S(=O)(=O)N2CCCC2)ccc1Cl	2%	6%	1%	-23	-23	9%
COc1ccc(CCNC(=O)C2CCN(S(=O)(=O)N3CCCCCC3)CC2)cc1OC	8%	-12%	9%	35	-6	5%
O=C(CCc1ccccc1)c1nnc(-c2ccccc2)o1	26%	-2%	-17%	-53*	8	-5%
CCOC(=O)c1cnc2c(OC)cccc2c1N1CCN(c2ccccc2F)CC1	nt	?	-88%	nt	nt	nt
Cc1cc(NCCCn2ccnc2)n2ncc(-c3ccc(Cl)cc3)c2n1	11µM*	?	-51%	?	-3	11µM*
CCOC(=O)c1c(NC(=O)COc2ccccc2)sc2c1CC(C)(C)NC2(C)C	9%	5%	12%	-4	-14	0%
CCCCNC(=O)C1CCN(C(=O)N2CC(C)Oc3ccc(Cl)cc32)CC1 (stereo unspecified)	nt	-29%	-21%	nt	nt	nt
COc1ccccc1-c1ccc(SCc2ccccc2)nn1	-11%	-1%	-4%	55	13	-20%
CCOc1ccc(CN(C)C(=O)CN2C(=O)NC(c3ccccc3)(c3ccccc3)C2=O)cc1	?	?	-12%	-59*	7	?
O=C(CN(c1ccc(Cl)c(Cl)c1)S(=O)(=O)c1ccccc1)N1CCc2ccccc2C1	-29%	1%	-2%	-21	-26	-9%
COc1ccc(C(=O)c2ccc(OC)c(OC)c2OC)cc1	10µM*	-26%	-24%	-7	7	?
O=C(Nc1cccn(Cc2c(Cl)cccc2Cl)c1=O)c1ccc(Cl)cc1Cl	?	-1%	-15%	-59*	-17	?
NC(=NCCc1c[nH]c2ccccc12)NC(=O)c1ccc(F)cc1	?	?	-28%	-63*	20	-27%
Nc1cc(Nc2ccccc2)ccn1	-10%	-1%	1%	?	2	-1%
CCOc1ccc2[nH]c(=O)c(CN(CCN3CCCC3)C(=S)Nc3ccccc3OCC)cc2c1	?	16µM*	14µM*	-101*	9	?
CCOC(=O)C1=C(COC(=O)c2cc(S(=O)(=O)N3CCOCC3)ccc2F)NC(=O)NC1C (stereo unspecified)	-2%	4%	8%	-95*	2	-5%
O=C(NCCc1ccccc1)C1CCN(S(=O)(=O)c2cccc3nonc23)CC1	1%	-13%	-25%	-7	0	1%
O=C(c1ccccc1)N1CCC(c2nc(-c3ccc(S(=O)(=O)N4CCOCC4)cc3)no2)CC1	-12%	-25%	-35%	-15	12	-2%
COc1ccc(CNC(=O)Cn2c(-c3ccccc3)cc(C(C)=O)c2C)cc1OC	nt	-12%	-2%	nt	nt	nt
Cc1ccc(-c2nc(C(=O)NCCCN3CCOCC3)cc3c2[nH]c2ccccc23)cc1	-14%	1%	-49%	-52*	16	-9%
CCOc1ccc(C(C(=O)NCC2CCCO2)N(C(=O)c2snc(C(N)=O)c2N)c2ccccc2F)cc1 (stereo unspecified)	-6%	32%	8%	-72*	-9	3%
S=C(c1ccc2c(c1)OCO2)N1CCN(c2cccc(Cl)c2)CC1	3.3µM*	1%	11%	31	6	?
O=C(CC1SC(=Nc2ccccc2)N(CCc2c[nH]c3ccccc23)C1=O)Nc1ccccc1F (stereo unspecified)	21µM*	?	-24%	-80*	-16	?
CCOc1cccc(CNCCO)c1OCc1ccc(Cl)cc1	-22%	-16%	-32%	-55*	-1	-23%
SMILES	HT1080 IDH1KD tx	TGFb SMAD3 inh	HepG2 viability	IL1B secr inh	Giardia killer	HT1080-NT tox
CC1=Nc2ccccc2/C1=C/c1ccc(N(C)C)cc1	nt	?	-23%	nt	nt	nt
N#C/C(=C\c1ccco1)Sc1nc2ccccc2s1	-18%	?	-41%	-66*	7	-7%
CCOC(=O)/C=C/C(=O)OCC(=O)NCc1ccccc1	6%	-3%	-36%	-91*	5	-6%
O=C(Nc1ccc(OC(F)(F)F)cc1)c1cc2ccccn2n1	nt	-10%	-13%	nt	nt	nt
N#Cc1ccc(OCC(=O)NCCc2ccc(S(N)(=O)=O)cc2)cc1	13%	13%	-1%	12	-13	6%
CCCS(=O)(=O)c1c(S(=O)(=O)CCC)c2c(C)cccn2c1C(N)=O	2%	-1%	-12%	9	-5	-4%
O=C1/C(=N\S(=O)(=O)c2cccs2)C([n+]2ccc(CCCc3ccccc3)cc2)=C([O-])c2ccccc21	?	16µM*	-105%	50	-4	-28%
Cc1ccc(NC(=O)c2ccc(OCc3c(C)noc3C)cc2)cc1C	-21%	9%	-24%	-88*	-2	?
O=C(NN1C(=O)c2ccccc2NC1c1ccc([N+](=O)[O-])o1)c1ccc([N+](=O)[O-])cc1 (stereo unspecified)	?	?	-40%	-104*	?	?
COc1ccccc1-c1cn[nH]c1-c1ccc(OCc2ccc([N+](=O)[O-])cc2)cc1O	-28%	?	-48%	23	-8	?
CC(=O)Nc1nc(C)c(-c2csc(Nc3ccc(O)cc3)n2)s1	18µM*	0%	-10%	-88*	9	?
O=C(O)Cc1coc2ccc3ccccc3c12	-3%	0%	-4%	-7	-9	-13%
CCc1ccc(OCCNc2cc(N3CCNC(C)C3)ccc2[N+](=O)[O-])cc1 (stereo unspecified)	?	?	11µM*	-67*	-1	?
O=C(NCCCN1CCOCC1)c1cc(-c2cccs2)on1	11µM*	-21%	0%	19	-2	?
CC1(C)CC(=O)c2c(O)cc(OCC(=O)N3CCN(c4ccc(F)cc4)CC3)cc2O1	-5%	2%	-13%	-55*	4	0%
CCOc1cc(NC(=S)Nc2ccccc2)c(OCC)cc1NC(=O)c1ccccc1	0%	-18%	-27%	-1	17	1%
CC(C)Cn1c(SCC(=O)N2CCCc3ccccc32)nc2ccccc2c1=O	-30%	?	-10%	-66*	11	-26%
Cc1nnc(SCC(=O)c2cc(C)n(-c3c(C)n(C)n(-c4ccccc4)c3=O)c2C)s1	16%	14%	8%	6	0	0%
OC1Cc2ccccc2C1Nc1cccc(C(F)(F)F)c1 (stereo unspecified)	11%	?	-27%	-66*	-2	-1%
